Nrf2 block = Nrf2 pathway inhibition; Potency, µM (series often up to 46 µM), for inactives: at the highest dose activity change, negative = inhibition, most hits filed as inhibitors; 360,000 compounds, 2.1% hits; A549 ARE-Fluc reporter, luciferase luminescence, 18-24 h; note: % is set by controls: 0 for no effect and ±100 for the full control effect; nearly all actives have a fitted effect of over 60% in size
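Two sequential reads on A549 ARE_Fluc cells exposed to compound for 18-24 h: a CellTiter-Fluor fluorescence read for viability, then a luciferase luminescence read for Nrf2/ARE activity.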
Mito fusion act = mitochondrial division inhibition or fusion activation | Potency, µM (doses to about 46.1 µM), for inactives: at the top dose growth rescue (activation), most hits filed as activators | 320,000 compounds, 0.23% hits | AID 485298 | S. cerevisiae fusion-defective mutant growth rescue, CellTiterGlo 48 h; note: % of control where 0% means no effect; nearly all actives have a fitted effect of over 45% in size
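Compounds are tested for their ability to restore growth of mitochondrial fusion-defective yeast strains at non-permissive 37C in YPEG medium over 48 hours. Viability is quantified by luciferase luminescence.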
IDH1 R132H inh = blocks human mutant IDH1 R132H enzyme | O75874 | IDH1-R132H enzyme, NADPH consumption, diaphorase/resazurin fluorescence | 390,000 compounds, 0.093% hits | Potency, µM (top dose mostly 76.6 µM), for inactives: top-dose activity change, negative = inhibition, most hits filed as inhibitors | AID 602179; note: % is set by controls: 0 for no effect and ±100 for the full control effect; nearly all actives have a fitted effect of over 65% in size
Target sequence (O75874 whole entry R132H, stated change not applied): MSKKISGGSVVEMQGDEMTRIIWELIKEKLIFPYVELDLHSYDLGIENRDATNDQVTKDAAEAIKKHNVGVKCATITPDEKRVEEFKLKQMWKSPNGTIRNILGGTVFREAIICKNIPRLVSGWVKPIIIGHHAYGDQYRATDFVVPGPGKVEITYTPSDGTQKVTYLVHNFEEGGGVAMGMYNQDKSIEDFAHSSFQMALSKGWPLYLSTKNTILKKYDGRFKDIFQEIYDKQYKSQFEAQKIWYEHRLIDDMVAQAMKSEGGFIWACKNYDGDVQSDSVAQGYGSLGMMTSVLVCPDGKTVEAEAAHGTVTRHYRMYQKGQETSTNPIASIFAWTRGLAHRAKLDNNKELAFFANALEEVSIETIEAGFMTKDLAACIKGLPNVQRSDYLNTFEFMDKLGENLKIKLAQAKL
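IDH1-R132H (0.5 ug/mL dispensed) in pH 7.5 Tris buffer was preincubated 30 min with compound, then given a substrate mix of 0.016 mM NADPH and 2 mM alpha-KG for 80 min at room temperature; remaining NADPH was read by diaphorase/resazurin fluorescence.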
TrxR1 substrate = substrates of rat thioredoxin reductase 1; purified TrxR1 substrate turnover, NADPH consumption readout; 390,000 compounds, 0.01% hits; Potency, µM (series often up to 114 µM), without a hit: top-dose activity change, negative = substrate turnover; O89049; note: % is set by controls: 0 for no effect and ±100 for the full control effect; nearly all actives have a fitted effect of over 50% in size
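Rat TrxR1, dispensed at 90 nM, was prereduced with 400 uM NADPH (final) for 5 min at ~22 deg C, then incubated with compound 15 min before 400 uM selenite. A first-read NADPH fluorescence drop versus no-compound background flagged substrates.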
rTrxR1 inhibitor = blocks rat thioredoxin reductase 1; recombinant rTrxR1, NADPH fluorescence consumption, selenite substrate; Potency, µM (doses to about 114 µM), for inactives: at the highest dose activity change, negative = inhibition, usual class: inhibitors; 390,000 compounds, 1% hits; note: % is set by controls: 0 for no effect and ±100 for the full control effect; nearly all actives have a fitted effect of over 65% in size
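Rat TrxR1 (90 nM in the dispensed reagent) was pre-reduced with 400 uM NADPH for 5 min at room temperature, then incubated with compound for 15 min. After 400 uM selenite was added, NADPH fluorescence (Ex 340/Em 450 nm) was followed for 8 min.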
A549 tox = A549 cytotoxicity, counter-screen for Nrf2 inhibitors; 390,000 compounds, 0.16% hits; Potency, µM (highest dose often 46 µM), for the others: at the highest dose activity change, negative = cytotoxicity, usual class: inhibitors; AID 504648; A549 ARE-Fluc cells, CellTiter-Fluor viability, 18-24 h; note: % is set by controls: 0 for no effect and ±100 for the full control effect
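Cytotoxicity counterscreen: CellTiter-Fluor fluorescence was measured in A549 ARE_Fluc cells after 18-24 h of compound exposure in a concentration series. The subsequent BugLite luminescent read reports ARE-luciferase activity.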
* hit, by the source's call; u = inconclusive; x = not tested or not shown; [ ] = remark or other dose. This is a sample that favours compounds with a hit; in the whole collection about 3.1% have one here. Calls come from the whole dose curve; as a rule, active = well fitted curve in the direction sought with a large enough effect; inconclusive = small, poorly fitted or top-dose-only effect, or another doubt; inactive = no such curve, though single readings can be large; an effect the other way counts as inactive or inconclusive. Potency is the fitted concentration of half-maximal effect.

SMILES	Nrf2 block	Mito fusion act	IDH1 R132H inh	TrxR1 substrate	rTrxR1 inhibitor	A549 tox
C=C1C(=O)C23C(O)C1CCC2C12CCCC(C)(COC(C)=O)C1C(O)C3(O)OC2 (centres undefined)	9.2µM*	x	3%	-7%	7.1µM*	18µM*
Cc1ccc(NCC(=O)c2ccc([N+](=O)[O-])cc2)cc1	1%	-1%	1%	-1%	18%[57.1 µM]	-24%
CC(C)(C)n1ncc2c(=O)n(Cc3ccc(F)cc3)cnc21	x	x	x	1%	28%[57.1 µM]	x
CCCCN(CCCC)CC(O)c1cc(Cl)cc2c1-c1ccc(Cl)cc1C2=Cc1ccc(Cl)cc1 (centres undefined)	x	x	x	7%	-7%	x
CN(CC(O)CON=C1c2ccccc2-c2ccccc21)S(=O)(=O)c1ccc(Br)cc1 (centres undefined)	21µM*	u	-3%	-4%	2%	u
COc1ccc(OC)c(-c2csc(NC(=O)c3ccc(F)cc3)n2)c1	18µM*	-9%	7%	-6%	10%	-5%
CC(=O)Nc1sc(N/N=C/c2ccccc2)nc1-c1ccc(C)cc1	12%	-5%	-5%	3%[57.1 µM]	-6%[57.1 µM]	-4%
NC[C@@H]1O[C@H](c2ccccc2)Cc2c1ccc(O)c2O	x	16µM*	x	13%[57.1 µM]	u	x
Cc1ccc(NCCC(=O)c2cccs2)cc1C	u	-1%	5%	13%[57.1 µM]	4.5µM*	3%
CC12CCC(/C(=N/O)C1=O)C2(C)C (centres undefined)	-5%	x	x	3%	11%	-3%
CCN(CC)C(=O)c1sc2c(c1C)c(=O)n(Cc1ccccc1)c(=O)n2Cc1cc(C)ccc1C	x	x	-11%	5%[57.1 µM]	24%[57.1 µM]	-7%
CN(C)C(=O)c1ccc(NC(=O)COC(=O)C2(c3ccccc3)CCCC2)cc1	16µM*	x	-4%	-1%	18%	-1%
O=S1(=O)N=C(Oc2ccc(Br)cc2)c2ccccc21	9%	x	x	x	x	-2%
CC(/C=N/n1c(C2CCCCC2)n[nH]c1=S)=C\c1ccccc1	18µM*	-10%	1%	-11%	-29%	x
O=C(NCc1cccnc1)/C(=C\c1ccc(-c2cccc(Cl)c2)o1)S(=O)(=O)c1ccccc1	21µM*	0%	-6%	-7%	11µM*	21µM*
Oc1cccc2ccc(Nc3ccccn3)nc12	u	-4%	8%	1%	6%	4.1µM*
Cc1csc2nc(COC(=O)c3ccc(NC(=O)C(C)Oc4ccccc4)cc3)cc(=O)n12 (centres undefined)	x	x	-6%	3%[57.1 µM]	11%[57.1 µM]	-3%
O=C(NCc1ccccc1F)c1ccc(CN2CC(=O)N3CCCCC3C2=O)cc1 (centres undefined)	u	x	14%	7%	19%	3%
COc1ccccc1C(=O)NCCC(=O)Nc1ccc(S(=O)(=O)N2C(C)CCCC2C)cc1 (centres undefined)	u	-4%	17%	-12%	4%	-9%
CC(C)(C)C(=O)NCCCc1nc2ccccc2n1CCCOc1ccc(Cl)cc1	23µM*	-1%	10%	-9%	-10%	u
Cc1cc(=O)oc2c(C)c(OCC(=O)N3CCN(c4ccc(F)cc4)CC3)ccc12	u	u	1%	10%	5%	1%
O=C1CCc2cc(S(=O)(=O)Nc3ccc(F)c(Cl)c3)ccc2N1	u	x	x	x	x	8%
CCOc1ccc(Oc2ccccc2NS(=O)(=O)c2ccc(CCC(=O)O)cc2)cc1	10µM*	2%	18%	1%	-11%	-14%
CCOC(=O)c1ccc(NS(=O)(=O)c2ccc(SC)cc2)cc1	23µM*	20µM*	3%	9%	10%	u
CC1(C)CCc2cc(-c3ccn(S(=O)(=O)c4ccccc4Cl)n3)ccc2O1	-12%	-2%	5%	6%[57.1 µM]	18%[57.1 µM]	11%
SMILES	Nrf2 block	Mito fusion act	IDH1 R132H inh	TrxR1 substrate	rTrxR1 inhibitor	A549 tox
Cc1ccc(C(=O)Nc2nnc(-c3ccco3)o2)cc1	3%	0%	5%	-8%	-9%	13%
N#Cc1ccc(NC(=O)COCc2cc(-c3ccc(F)cc3)on2)cc1	-6%	x	0%	-6%	13%	-4%
O=C(O)c1ccccc1C(=O)c1ccc(-c2ccccc2)cc1	u	16%	-15%	-3%	19%	-6%
CCN1CCN(c2nc(Nc3cccc(OC)c3)nc(N)c2[N+](=O)[O-])CC1	-7%	-8%	-6%	-2%[57.1 µM]	0%[57.1 µM]	u
Nc1nc2sc3c(c2cc1C(=O)NCC(=O)O)CCCC3	8.2µM*	-13%	23%	-3%	3%	4%
Oc1ccc(N=Cc2cc(Br)c(N3CCOCC3)o2)cc1	4%	0%	9%	-7%	32µM*	-5%
NC(=O)c1cc2ccccc2o/c1=N\NC(=O)c1ccccc1O	8.2µM*	9%	-8%	-6%	-5%	-10%
Cc1ccc(C(=O)n2cnnc2N)cc1	8.2µM*	1%	-3%	-3%	-1%	0%
Cc1ccc2ncnc(Nc3ccc(C)c(C)c3)c2c1	15µM*	-1%	4%	1%[57.1 µM]	-13%[57.1 µM]	-1%
COCCN1Cc2cccc(C(=O)Nc3ccc(Cl)cc3Cl)c2C1=O	-29%	x	21%	-4%	1%	16%
N#CC1=C2SCC(O)(c3ccccc3)N2C(=O)CC1c1ccccc1F (centres undefined)	10µM*	6%	3%	-5%	-8%	-6%
CCOc1ccc(-n2c(-c3ccc(Br)cc3)c[n+]3c2CCCCC3)cc1	u	-10%	8%	3%[57.1 µM]	6%[57.1 µM]	-14%
Cc1ccccc1Cn1c(=O)n(CC2CCC(C(=O)N3CCC(C)CC3)CC2)c(=O)c2sccc21 (centres undefined)	23µM*	x	4%	1%[57.1 µM]	22%[57.1 µM]	u
COc1cccc(N=C2SC(C(=O)Nc3ccc(F)cc3)CC(=O)N2C)c1 (centres undefined)	21µM*	6%	1%	-3%	-2%	u
Cc1cc(Br)c(OCc2ccc(C(=O)N/N=C/c3ccc[nH]3)cc2)c(Br)c1	0.52µM*	24%	3%	3%	13%	1.3µM*
Cc1ccc(-c2nc3cc(Cl)ccc3o2)cc1NC(=O)COc1ccccc1C	x	x	x	1%	4%	x
CCCCN(CC)C(=O)Cn1c(=O)n(-c2ccc(OCC)cc2)c(=O)c2c3c(sc21)CCC3	-21%	x	24%	-6%	12%	-11%

Screens from PubChem.
